The results in this text go back to PubChem BioAssay (NCATS).

“And” between values parts separate entries of the source, which are not always exact repeats. Equal entries are not always repeated. Records with an inconclusive call do not appear. Unmarked numbers belong to inactive results. The source made the active and inactive calls. Unless noted, calls follow the shape of the dose curve; as a rule, active = well fitted curve in the direction sought with a large enough effect; inconclusive = small, poorly fitted or top-dose-only effect, or another doubt; inactive = no such curve, though single readings can be large; an effect the other way counts as inactive or inconclusive.

For assay [1], the target named is Cellular tumor antigen p53 (Homo sapiens) (UniProt P04637). The experiment in a line: Primary qHTS for small molecule compounds that upregulate eGFP-tagged delta133p53alpha (in N-terminal) cells. (AID 2060322). Also: nearly all actives have a fitted effect of over 75% in size. Also: potency is read from the fitted curve at half-maximal effect.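 As to activation: series mostly up to about 56 µM; 0% = DMSO vehicle and 100% = reference activator.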 The following applies: NCI-H358 eGFP-delta133p53alpha fluorescence, 24 h; activation: stronger effect = higher value. The method in brief: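 NCI-H358 cells pre-induced 24 h with 10 ng/ml doxycycline to express N-terminal eGFP-delta133p53alpha, then dosed 24 h at 37C without doxycycline; fixed, Hoechst-stained, GFP intensity by laser scanning cytometry, normalized to DMSO (0%) and 57.5 uM 5-azacytidine (100%).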
Sequence of Cellular tumor antigen p53 (Homo sapiens) (P04637 whole entry, looked up): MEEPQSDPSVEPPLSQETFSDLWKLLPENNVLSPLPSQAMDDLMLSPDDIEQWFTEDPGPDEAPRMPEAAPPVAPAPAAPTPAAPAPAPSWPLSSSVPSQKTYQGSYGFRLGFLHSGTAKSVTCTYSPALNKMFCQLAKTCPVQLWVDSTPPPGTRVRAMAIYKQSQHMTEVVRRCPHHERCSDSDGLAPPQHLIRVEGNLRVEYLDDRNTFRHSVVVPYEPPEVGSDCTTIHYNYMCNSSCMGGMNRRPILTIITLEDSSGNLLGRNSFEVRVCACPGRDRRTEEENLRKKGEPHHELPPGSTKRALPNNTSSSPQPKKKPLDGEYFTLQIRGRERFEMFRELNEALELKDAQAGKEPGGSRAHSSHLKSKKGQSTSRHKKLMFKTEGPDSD
In general terms: Quantitative high-throughput screening tests each substance at several concentrations.

Assay [2] shares this target. The experiment in a line: Primary qHTS for small molecule compounds that upregulate eGFP-tagged delta133p53alpha (in C-terminal) cells. (AID 2060324). Also: potency is read from the fitted curve at half-maximal effect. Summed up:
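C-terminal eGFP-tagged delta133p53alpha NCI-H358 line; dox-induced (100 ng/ml, 24 h) then plated without dox; compounds pinned in titration, 24 h 37 °C/5% CO2; PFA fix, Hoechst nuclei; GFP by LSC.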

Assay [3] addresses Aldehyde dehydrogenase, mitochondrial (Homo sapiens) (UniProt P05091). In words: qHTS for Inhibitors of the Aldehyde Dehydrogenase Family (ALDH2) Validation screens (AID 2061302; active = well fitted inhibition curve with a large enough effect; title and protocol of this record describe different tests;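 also: plate controls were DMSO vehicle for no effect and maximal DPI positive control response for full effect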).
Assay [4] has the same target. The experiment in a line: qHTS for Inhibitors of the Aldehyde Dehydrogenase Family (ALDH2) Primary screen (AID 2061308).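 Also: plate controls were vehicle for no effect and reference inhibitor for full effect; nearly all actives have a fitted effect of over 55% in size.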
The target in assay [5] is Retinaldehyde dehydrogenase 3 (Homo sapiens) (UniProt P47895). In words: qHTS for Inhibitors of the Aldehyde Dehydrogenase Family (ALDH1A3) Primary screen (AID 2061315).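 Also: plate controls were DMSO vehicle for no effect and reference inhibitor for full effect.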
Assay [6] has the same target. The experiment in a line: qHTS for Inhibitors of the Aldehyde Dehydrogenase Family (ALDH1A3) Validation screen (AID 2061312). Also: % is scaled to controls: 0 for no effect and ±100 for the full control effect; nearly all actives have a fitted effect of over 45% in size.
A short description of assay [7]: BET inhibitor-based combinations targeting novel dependencies in MECOM-rearranged (r) AML: OCI-AML3 cell line (AID 2202232). Also: potency is read from the fitted curve at half-maximal effect; nearly all actives have a fitted effect of over 35% in size. Particulars: Potency: OCI-AML3 viability. The method in brief: (§1)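 Cells were plated at 500 per well and exposed to an 11-point dose series of each drug for 48 hr. Viability was measured by CellTiter-Glo luminescence, normalized to DMSO and empty-well controls, and summarized as AUC and per-cell-line Z-AUC.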

Assay [8] can be described thus: BET inhibitor-based combinations targeting novel dependencies in MECOM-rearranged (r) AML: MV-4-11 cell line (AID 2202233). Also: nearly all actives have a fitted effect of over 45% in size. Also: potency is read from the fitted curve at half-maximal effect. The method in brief: (§2)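 Activity is given as area under the curve and as Z-AUC, mean-centred within each cell line. It comes from 11-point dose curves normalized to DMSO and empty wells. CellTiter-Glo luminescence was read after 48 hr drug exposure of 500 cells/well.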

The nature of assay [9]: BET inhibitor-based combinations targeting novel dependencies in MECOM-rearranged (r) AML: HNT-34 cell line (AID 2202234). Also: nearly all actives have a fitted effect of over 35% in size. Also: potency is read from the fitted curve at half-maximal effect. Summed up: as §2
Assay [10] in a line: BET inhibitor-based combinations targeting novel dependencies in MECOM-rearranged (r) AML: UCSD-AML1 cell line (AID 2202235). Also: potency is read from the fitted curve at half-maximal effect; nearly all actives have a fitted effect of over 40% in size. The method in brief:
as §2

Assay [11] is described as follows: BET inhibitor-based combinations targeting novel dependencies in MECOM-rearranged (r) AML: AML-194 cell line (AID 2202237; also: nearly all actives have a fitted effect of over 40% in size; also: potency is read from the fitted curve at half-maximal effect). The method in brief: as §1
The nature of assay [12]: BET inhibitor-based combinations targeting novel dependencies in MECOM-rearranged (r) AML: SET-2 cell line (AID 2202231).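 Also: plate controls were DMSO treated cells for no effect and wells without cells for full effect; nearly all actives have a fitted effect of over 35% in size.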 The following applies: SET-2 AML cells viability, CellTiter-Glo luminescence, 48 h; viability: stronger effect = lower value, series mostly up to about 46 µM. Summed up: as §1
The nature of assay [13]: BET inhibitor-based combinations targeting novel dependencies in MECOM-rearranged (r) AML: AML-191 cell line (AID 2202236;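 also: plate controls were vehicle wells for no effect and wells without cells for full effect; nearly all actives have a fitted effect of over 35% in size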). Summed up: as §1

Take `O=C1NC(=O)/C(=C/c2ccc3c(c2)OC(F)(F)O3)S1`: the activation in assay [1] is -0.772% and -0.477%. Further, the Potency entry in [2], in assay [3], in assay [4] and in assay [5] was “inactive” throughout.

Take `N[C@@H](Cn1ccc(=O)c(O)c1)C(=O)O`: the activation in assay [1] was -3.82% and -8.28%. Further, the Potency entry in assay [2], in assay [3] and in [6] was “inactive” throughout. The activity change, negative = inhibition in assay [4] is 3.38% [at 5.59 µM]; in assay [5] it was 6.23% [at 5.59 µM].

`CCN(CC)CCCC(C)Nc1c2ccc(Cl)cc2nc2ccc(OC)cc12` (stereo not drawn): the Potency in [1] is 12.3 µM (active) and 11.7 µM (active); in assay [2], 26.9 µM (active); in [7] it was 7.42 µM (active); in assay [8], 2.95 µM (active); in [9] it was 7.42 µM (active); in [10] it was 4.68 µM (active). Also, the Potency in assay [11] was 7.42 µM (active). The Potency result in assay [3], in assay [4] and in assay [5] was “inactive” each time.

On to `O=C(O)CCc1ccc(NCc2cccc(Oc3ccccc3)c2)cc1`, for which the activation in [1] is -48.8% and -14.3% and -8.5%. Also, the Potency entry in [2], in [3], in assay [4], in [6], in assay [5] and in [8] was “inactive” each time. The Potency result in assay [9], in [13] and in [11] was “inactive” throughout. Also, in [12], the viability is 117%.

In the case of `O=[N+]([O-])c1ccc(CNc2nc(NCc3cccc(C(F)(F)F)c3)nc3nc[nH]c23)cc1`, the activation in [1] is -48.1% and 15.7%. Moreover, the Potency result in [2], in [3], in assay [4], in [6] and in [5] was “inactive” in each case.

For the molecule `CNCCCN1c2ccccc2CCc2ccccc21`, the activation in assay [1] was 14.2% and -26.6%. Further, the Potency result in [2], in assay [3] and in [6] was “inactive” each time.

Take `O=c1c2ccccc2nc2n1CCc1c-2[nH]c2ccccc12`: the activation in assay [1] is -0.328% and 11% and -19%. The Potency result in [2], in assay [3], in [4], in assay [6] and in assay [5] was “inactive” each time.

In general, viability refers to a read-out of living cells in per cent, often relative to untreated cells.
